697 NFkB inh = inhibitors of the PMA/ionomycin-induced NF-kB reporter in 697 B cells; 697 B-cell NF-kB luciferase reporter, 16 h; inhibition, % at 4 µM; 0.33% of 330,000 active; AID 435022; in the data active means inhibition above about 35%
Mdm2-MdmX inh = inhibitors of human Mdm2/MdmX interaction; O15151+Q00987; SaOS-2 split-luciferase Mdm2/MdmX complementation, luminescence; inhibition, % at 8 µM; 3% of 330,000 active; AID 485346;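 active means inhibition of at least 50% at 8 µM in the primary screen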
Jurkat NFkB inh = lowers PMA/ionomycin-induced NF-kB signal in Jurkat cells; PMA/ionomycin-induced NF-kB luciferase reporter, luminescence; inhibition, % at 4 µM; AID 435003; 0.53% of 330,000 active; in the data active means inhibition above about 50%
aSyn UTR inh = 5' untranslated region of α-synuclein, MLPCN primary screen. alpha-synuclein 5'UTR reporter, inhibitor activity. inhibition, % (tested at 7.5 µM). 0.82% of 300,000 active. AID 1813; in the data active means inhibition above about 60%; inconclusive means no clear call, values can overlap the other calls;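 further: H4 neuroglioblastoma cells stably carrying SNCA 5'UTR luciferase fusion; 0% = DMSO wells and 100% = positive control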
Gli-Sufu antag = blocks Gli-Sufu signaling in a luciferase reporter | Sufu-KO-LIGHT fibroblasts, Gli luciferase reporter luminescence | inhibition, % at 5 µM | 0.74% of 340,000 active;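 active means inhibition above about 55%, limit read from the data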;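 further: 0% = DMSO-treated cells and 100% = wells with medium but no cells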
CSC inhib = blocks cancer stem cells. cancer stem cell-like cells viability, luminescence. inhibition, % at 7.5 µM. 1.1% of 300,000 active. AID 2717; in the data active means inhibition above about 75%; inconclusive means no clear call, values can overlap the other calls; tested in HMLE shEcad cells
Jurkat NFkB conf = inhibitors of the PMA/ionomycin-induced NF-kB reporter in Jurkat cells, retest. shares compounds with Jurkat NFkB inh. Jurkat NF-kB luciferase, 16 h. inhibition, % at 4 µM. 27% of 2,700 active;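 active means inhibition reaching about 45% at 4 µM in either replicate, limit read from the data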;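 further: plate controls were PMA/ionomycin stimulated DMSO wells for no effect and unstimulated DMSO wells for full effect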
697 NFkB conf = lowers PMA/ionomycin-induced NF-kB signal in 697 B cells; 697 B-cell NF-kB luciferase, 16 h; inhibition, % at 4 µM; 35% of 2,000 active; shares compounds with 697 NFkB inh; in the data active means inhibition mostly above about 28%, no sharp cut-off; inactive means mostly below about 22%
Mdm2-MdmX conf = confirmation of human Mdm2/MdmX interaction inhibitors | shares compounds with Mdm2-MdmX inh | Mdm2-MdmX binding, luminescent assay | inhibition, % at 8 µM | 55% of 10,000 active; in the data active means inhibition above about 40%
Full FLuc ctr = counter-screen for Mdm2/MdmX inhibitors: full-length luciferase; shares compounds with Mdm2-MdmX inh; SaOS-2 full-length luciferase counterscreen, luminescence; inhibition, % at 8 µM; 77% of 6,200 active; AID 504607;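 active means mean inhibition at 8 µM reaching about 37%, which flags the compound as non-specific, limit read from the data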;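 further: p53-null SaOS-2 cells with luciferase driven by a doxycycline-inducible promoter; compound on cells about two nights before reading with doxycycline added after day one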
* hit, by the source's call; u = inconclusive; x = no result given. Most compounds without a hit are left out; they make up all but 4.5% or so of the library.

SMILES | 697 NFkB inh | Mdm2-MdmX inh | Jurkat NFkB inh | aSyn UTR inh | Gli-Sufu antag | CSC inhib | Jurkat NFkB conf | Mdm2-MdmX conf | Full FLuc ctr | others
CCn1ncc(C2=NOC(C(=O)NCc3ccccc3)C2)c1C (stereo not drawn) | 18.2 | 61.9* | 74.1* | 25.9 | 42.5 | 69.3 | 45.5 | 52.0* | 83.7*
CCCCCCn1c2c(c(=N)c3c1CCC3)CCC2 | 104.3* | 67.2* | 64.6* | 67.3* | 89.2* | 25.5 | 69.3* | 60.5* | 38.9* | 697 NFkB conf=33.9*
CCCCCCCN=CC1=C(O)CC(c2ccccc2)CC1=O (stereo not drawn) | -8.8 | -18.3 | -1.6 | 15.8 | -3.2 | 15.1 | x | x | x
COc1ccc(-n2nc(C(=O)N(C)C)nc2-c2ccccc2)cc1 | 1.8 | 13.9 | 11.1 | 5.2 | -3.6 | -5.4 | x | x | x
OCC[C@@H]1C[C@@H](O)[C@H](O)[C@@]2(CCCCO2)O1 | 22.6 | -1.2 | 21.9 | 2.5 | 1.9 | -8.4 | x | x | x
COC(=O)C1C(=O)c2c([nH]c(C(=O)OC3CCCC3C)c2C)CC1C (stereo not drawn) | -161.2 | -135.6 | -180.2 | -168.2 | -69.5 | 25.3 | -112.0 | x | x
Cc1ccc(Nc2nc(N)nc(CCl)n2)c(C)c1 | -151.7 | 95.5* | 90.4* | -44.7 | 67.6* | 2.0 | 4.2 | 100.1* | 53.4*
Nc1cccc(-c2cn3cc(C(F)(F)F)cc(Cl)c3n2)c1 | -133.8 | -124.0 | -194.3 | -99.9 | -112.4 | -0.4 | -45.7 | x | x
CC(=O)Nc1ccc(S(=O)(=O)Nc2ccc3c(c2)n(C)c(=O)n3C)c(C)c1 | 17.5 | -16.3 | 6.2 | -14.8 | -13.3 | -11.3 | x | x | x
Cc1ccc(-n2cc(C(=O)c3ccc(F)cc3)nn2)cc1Cl | -246.7 | 34.8 | -178.6 | -48.4 | 8.8 | -4.8 | -73.3 | x | x
COc1ccc(NC(=O)/C(Cl)=C(/Cl)S(=O)Cc2ccc(Cl)cc2)cn1 (stereo not drawn) | -184.5 | 97.1* | 101.3* | x | 46.3 | x | 98.9* | 100.0* | 1.5
Cc1ccc2ccc[n+](Cc3ccccc3)c2c1 | 0.6 | 26.2 | 29.3 | -4.9 | 21.8 | -11.3 | x | x | x
O=C1CC(c2cccc(Cl)c2)c2cc3c(cc2N1)CCC3 (stereo not drawn) | -59.8 | 54.2* | 56.2* | 49.3 | 3.3 | x | 35.2 | 57.5* | 63.5*
Cc1ccc2nc(/C(C#N)=C\c3ccc([N+](=O)[O-])o3)[nH]c2c1 | -55.4 | 96.9* | 58.6* | -24.2 | x | 2.8 | 15.7 | 75.0* | 29.9
Cc1ccc(C)c(Nc2nc3c(S(=O)(=O)c4ccccc4)nnn3c3ccccc23)c1 | -2.3 | 36.9 | 14.1 | 13.2 | 24.5 | 7.0 | x | x | x
CC(NCc1ccc(-c2ccccc2)cc1)C(O)c1ccccc1 (stereo not drawn) | -16.5 | 82.2* | 54.8* | -35.4 | 27.0 | 63.2 | 12.9 | 63.0* | 64.1*
CCN(CC)c1ccc(/C=C/c2cccc[n+]2C)c(OC)c1 | 75.4* | 90.9* | 93.9* | u | 89.0* | 20.8 | 77.6* | 79.3* | 37.9* | 697 NFkB conf=87.5*
CC(CC(=O)NCCc1ccc(Cl)cc1)S(=O)(=O)c1ccc2c(c1)NC(=O)CO2 (stereo not drawn) | 7.7 | 23.4 | 5.4 | 17.5 | -9.9 | -5.2 | x | x | x
COc1ccccc1OCc1nnc(SCC(=O)Nc2nnc(C3CC3)s2)n1C | 10.8 | 1.6 | 0.8 | 13.3 | -13.5 | -13.9 | x | x | x
O=C(NCC(c1ccco1)N1CCc2ccccc21)C(=O)Nc1ccc(F)cc1F (stereo not drawn) | -23.2 | 52.3* | 60.4* | -6.9 | -6.8 | 59.9 | 16.2 | 72.5* | 64.5*
CCOc1ccc(N=Nc2ccc(O)c3ncccc23)cc1 | -117.3 | 68.0* | 89.3* | 18.0 | -13.6 | 103.0* | 2.6 | 80.8* | 23.3
COc1ccc(OC)c(NC(=O)c2nnn(CC(=O)Nc3ccc4c(c3)OCO4)c2N)c1 | 1.8 | 12.0 | 7.6 | 30.4 | 2.4 | -2.7 | x | x | x
